# Laboratory results published in publication PMC7862700, “An all-to-all approach to the identification of sequence-specific readers for epigenetic DNA modifications on cytosine”.
# Assays:
# Test in all cases: DAPPL (digital affinity profiling via proximity ligation, sequencing); 10 mM Tris-HCl pH 7.5, 50 mM NaCl, 1 mM DTT, 4% glycerol, room temperature, 30 min; GST-TFs on glutathione beads, 16-mer random dsDNA library, 0.1% formaldehyde crosslink after washing; high values mean tight binding
# FEV = target: T1, FEV (Homo sapiens, UniProt Q99581 1-238); details: protein: recombinant; tags: N-terminal GST; dsDNA, one strand shown
# T1 sequence: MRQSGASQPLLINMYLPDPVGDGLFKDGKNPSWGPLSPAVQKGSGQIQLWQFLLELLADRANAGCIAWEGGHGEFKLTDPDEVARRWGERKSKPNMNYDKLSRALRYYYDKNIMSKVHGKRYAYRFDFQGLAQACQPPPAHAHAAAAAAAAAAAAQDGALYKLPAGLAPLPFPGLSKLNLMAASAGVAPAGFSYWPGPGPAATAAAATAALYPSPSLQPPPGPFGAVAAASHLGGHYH
# Method in brief: (§1)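 Human transcription factors fused to GST were expressed in yeast, captured on glutathione beads, given DNA barcodes and pooled with a GST-only negative control. Pools were incubated with 200 nmole of a 16-mer random double-stranded DNA library in Tris/NaCl/DTT/glycerol buffer at room temperature for 30 min. They were then washed, crosslinked with 0.1% formaldehyde, proximity-ligated (BsaI/T4 ligase, 1 h, 37 °C), PCR-amplified and sequenced on an Illumina NextSeq500. Binding signal is each 6-mer's read frequency for a factor divided by its frequency for the GST control.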
# ETV5 = ETV5 (Homo sapiens, UniProt P41161 1-510); details: protein: recombinant; tags: N-terminal GST; dsDNA, one strand shown
# Method in brief: as §1
# HSF1 = HSF1 (Homo sapiens, UniProt Q00613 1-529); details: protein: recombinant; tags: N-terminal GST; chain copies: 3; dsDNA, one strand shown
# Method in brief: as §1
# SPIC = target: T2, SPIC (Homo sapiens, UniProt Q8N5J4 1-248); details: protein: recombinant; tags: N-terminal GST; dsDNA, one strand shown
# T2 sequence: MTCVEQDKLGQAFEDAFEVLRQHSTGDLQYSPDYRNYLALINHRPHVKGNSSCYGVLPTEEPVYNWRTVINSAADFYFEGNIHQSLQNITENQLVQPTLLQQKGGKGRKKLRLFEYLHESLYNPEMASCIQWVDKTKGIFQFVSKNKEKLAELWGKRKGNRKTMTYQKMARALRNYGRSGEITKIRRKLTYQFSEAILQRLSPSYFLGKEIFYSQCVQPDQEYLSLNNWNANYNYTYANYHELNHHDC
# Method in brief: as §1
# ELF4 = ELF4 (Homo sapiens, UniProt Q99607 1-663); details: protein: recombinant; tags: N-terminal GST; dsDNA, one strand shown
# Method in brief: as §1
# ELK4 = target: T3, ELK4 (Homo sapiens, UniProt P28324-2 1-405); details: protein: recombinant; tags: N-terminal GST; dsDNA, one strand shown
# T3 sequence: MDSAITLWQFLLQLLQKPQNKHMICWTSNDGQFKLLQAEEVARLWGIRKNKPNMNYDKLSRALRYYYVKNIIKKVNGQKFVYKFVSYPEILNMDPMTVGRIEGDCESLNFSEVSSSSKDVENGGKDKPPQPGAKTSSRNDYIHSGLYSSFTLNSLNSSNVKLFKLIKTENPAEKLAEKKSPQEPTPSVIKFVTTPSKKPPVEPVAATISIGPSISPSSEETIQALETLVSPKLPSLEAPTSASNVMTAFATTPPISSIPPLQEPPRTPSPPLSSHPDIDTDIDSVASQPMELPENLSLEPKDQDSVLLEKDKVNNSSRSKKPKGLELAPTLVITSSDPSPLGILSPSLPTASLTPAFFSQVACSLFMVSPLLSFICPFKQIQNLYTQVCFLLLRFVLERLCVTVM
# Method in brief: as §1
# ETV2 = target: T4, ETV2 (Homo sapiens, UniProt O00321 1-342); details: protein: recombinant; tags: N-terminal GST; dsDNA, one strand shown
# T4 sequence: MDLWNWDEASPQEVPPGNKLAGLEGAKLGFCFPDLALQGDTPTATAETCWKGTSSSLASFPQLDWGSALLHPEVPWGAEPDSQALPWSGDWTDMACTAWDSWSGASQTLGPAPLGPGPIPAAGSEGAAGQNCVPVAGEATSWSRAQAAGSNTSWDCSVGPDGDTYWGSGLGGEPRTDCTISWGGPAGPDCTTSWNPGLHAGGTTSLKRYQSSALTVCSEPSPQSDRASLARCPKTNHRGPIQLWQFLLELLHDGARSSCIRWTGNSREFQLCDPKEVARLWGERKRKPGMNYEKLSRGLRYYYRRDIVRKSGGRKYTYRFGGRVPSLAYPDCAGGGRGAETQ
# Method in brief: as §1
# ELF3 = target: T5, ELF3 (Homo sapiens, UniProt P78545 1-371); details: protein: recombinant; tags: N-terminal GST; dsDNA, one strand shown
# T5 sequence: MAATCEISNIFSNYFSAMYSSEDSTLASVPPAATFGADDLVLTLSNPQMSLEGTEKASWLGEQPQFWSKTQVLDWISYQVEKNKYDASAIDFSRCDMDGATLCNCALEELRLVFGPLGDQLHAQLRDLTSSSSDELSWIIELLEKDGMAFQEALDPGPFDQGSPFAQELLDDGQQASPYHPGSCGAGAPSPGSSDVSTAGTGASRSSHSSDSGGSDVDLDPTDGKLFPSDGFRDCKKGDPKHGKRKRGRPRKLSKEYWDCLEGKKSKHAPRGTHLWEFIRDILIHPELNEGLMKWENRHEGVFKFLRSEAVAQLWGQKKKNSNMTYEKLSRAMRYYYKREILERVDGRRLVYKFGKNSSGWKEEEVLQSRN
# Method in brief: as §1
# CRX = CRX (Homo sapiens, UniProt O43186 1-299); details: protein: recombinant; tags: N-terminal GST; dsDNA, one strand shown
# Method in brief: as §1
# ETV1 = ETV1 (Homo sapiens, UniProt P50549 1-477); details: protein: recombinant; tags: N-terminal GST; dsDNA, one strand shown
# Method in brief: as §1
# Sequence of ETV5 (P41161 whole entry): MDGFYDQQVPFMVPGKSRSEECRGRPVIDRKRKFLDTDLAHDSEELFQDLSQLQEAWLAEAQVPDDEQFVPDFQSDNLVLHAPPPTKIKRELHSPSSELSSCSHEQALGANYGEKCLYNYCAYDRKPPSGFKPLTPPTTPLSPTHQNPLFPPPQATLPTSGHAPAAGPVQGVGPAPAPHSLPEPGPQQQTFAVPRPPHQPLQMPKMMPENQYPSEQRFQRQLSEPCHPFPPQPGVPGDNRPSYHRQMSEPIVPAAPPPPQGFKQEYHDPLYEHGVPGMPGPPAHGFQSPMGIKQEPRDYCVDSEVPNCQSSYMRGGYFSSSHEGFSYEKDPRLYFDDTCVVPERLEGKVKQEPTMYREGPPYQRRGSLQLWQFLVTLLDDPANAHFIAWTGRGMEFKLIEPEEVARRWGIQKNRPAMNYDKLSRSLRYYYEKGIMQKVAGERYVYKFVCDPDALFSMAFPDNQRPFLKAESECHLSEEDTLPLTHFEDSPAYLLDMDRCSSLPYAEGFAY
# Sequence of ETV1 (P50549 whole entry): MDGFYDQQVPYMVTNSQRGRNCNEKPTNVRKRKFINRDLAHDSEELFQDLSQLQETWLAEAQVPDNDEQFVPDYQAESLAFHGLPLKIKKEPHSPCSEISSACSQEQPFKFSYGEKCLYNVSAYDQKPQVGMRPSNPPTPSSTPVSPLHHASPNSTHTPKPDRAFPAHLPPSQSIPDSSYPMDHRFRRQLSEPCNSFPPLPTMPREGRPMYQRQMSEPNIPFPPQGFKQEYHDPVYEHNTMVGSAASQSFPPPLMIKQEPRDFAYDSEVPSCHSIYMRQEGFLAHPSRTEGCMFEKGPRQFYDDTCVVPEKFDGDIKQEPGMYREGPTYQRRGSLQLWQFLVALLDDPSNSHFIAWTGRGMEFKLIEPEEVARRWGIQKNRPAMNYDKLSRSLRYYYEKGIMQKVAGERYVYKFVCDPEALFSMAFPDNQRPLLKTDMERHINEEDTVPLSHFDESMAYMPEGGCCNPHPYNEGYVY
# Sequence of ELF4 (Q99607 whole entry): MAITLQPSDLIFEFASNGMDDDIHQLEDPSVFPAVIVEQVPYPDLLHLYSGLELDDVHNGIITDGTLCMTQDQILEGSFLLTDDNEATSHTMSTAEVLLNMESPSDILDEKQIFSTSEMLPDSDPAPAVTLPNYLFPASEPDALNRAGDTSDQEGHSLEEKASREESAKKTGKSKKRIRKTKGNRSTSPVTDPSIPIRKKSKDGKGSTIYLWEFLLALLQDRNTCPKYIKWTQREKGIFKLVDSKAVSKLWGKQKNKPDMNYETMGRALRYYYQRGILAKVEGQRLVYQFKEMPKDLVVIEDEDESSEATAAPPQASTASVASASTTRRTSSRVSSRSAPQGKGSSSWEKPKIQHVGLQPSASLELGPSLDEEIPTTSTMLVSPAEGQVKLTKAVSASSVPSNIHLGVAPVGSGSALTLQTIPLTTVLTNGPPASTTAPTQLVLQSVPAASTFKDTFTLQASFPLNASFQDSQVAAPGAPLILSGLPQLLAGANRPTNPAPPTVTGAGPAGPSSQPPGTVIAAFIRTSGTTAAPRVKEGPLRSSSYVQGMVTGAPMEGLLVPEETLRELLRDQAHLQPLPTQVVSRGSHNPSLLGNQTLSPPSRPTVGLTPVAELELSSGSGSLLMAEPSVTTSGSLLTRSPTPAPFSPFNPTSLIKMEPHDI
# Sequence of HSF1 (Q00613 whole entry): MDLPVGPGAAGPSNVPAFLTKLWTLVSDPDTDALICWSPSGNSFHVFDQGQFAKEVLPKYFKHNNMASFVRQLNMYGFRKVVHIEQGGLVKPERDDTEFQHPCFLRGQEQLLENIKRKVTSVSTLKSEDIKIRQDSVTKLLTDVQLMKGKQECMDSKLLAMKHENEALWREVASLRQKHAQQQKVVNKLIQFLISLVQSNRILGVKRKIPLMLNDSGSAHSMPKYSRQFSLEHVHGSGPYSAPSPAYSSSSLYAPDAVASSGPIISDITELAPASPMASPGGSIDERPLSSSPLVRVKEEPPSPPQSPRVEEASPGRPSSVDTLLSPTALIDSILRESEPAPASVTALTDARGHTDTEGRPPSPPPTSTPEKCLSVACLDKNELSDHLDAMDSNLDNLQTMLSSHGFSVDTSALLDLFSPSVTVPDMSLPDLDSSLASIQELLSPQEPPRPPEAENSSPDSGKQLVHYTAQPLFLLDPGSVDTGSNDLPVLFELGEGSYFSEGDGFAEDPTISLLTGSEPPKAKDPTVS
# Sequence of CRX (O43186 whole entry): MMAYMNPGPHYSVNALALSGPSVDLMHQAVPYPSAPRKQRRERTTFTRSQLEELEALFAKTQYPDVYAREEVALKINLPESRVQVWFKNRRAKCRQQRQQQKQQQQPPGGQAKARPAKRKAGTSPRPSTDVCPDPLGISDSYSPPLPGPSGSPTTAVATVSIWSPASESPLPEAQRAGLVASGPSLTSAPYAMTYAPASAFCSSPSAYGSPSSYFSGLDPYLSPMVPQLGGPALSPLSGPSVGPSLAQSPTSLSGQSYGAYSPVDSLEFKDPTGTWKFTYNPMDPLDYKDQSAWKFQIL
sequence,measurement,setting,value
CTTTTC,binding signal,FEV,"1.39 fold enrichment (6-mer frequency, TF over GST control)"
same,binding signal,ETV5,"1.44 fold enrichment (6-mer frequency, TF over GST control)"
same,binding signal,HSF1,"1.5 fold enrichment (6-mer frequency, TF over GST control)"
same,binding signal,SPIC,"1.45 fold enrichment (6-mer frequency, TF over GST control)"
same,binding signal,ELF4,"1.43 fold enrichment (6-mer frequency, TF over GST control)"
same,binding signal,ELK4,"1.49 fold enrichment (6-mer frequency, TF over GST control)"
same,binding signal,ETV2,"1.48 fold enrichment (6-mer frequency, TF over GST control)"
same,binding signal,ELF3,"1.48 fold enrichment (6-mer frequency, TF over GST control)"
same,binding signal,CRX,"1.25 fold enrichment (6-mer frequency, TF over GST control)"
same,binding signal,ETV1,"1.4 fold enrichment (6-mer frequency, TF over GST control)"
